esBAF inh: SWI/SNF esBAF complex inhibition; mouse ES cells, Bmi1-luciferase knock-in reporter, 24 h; 100% = twice the neutral-well signal; reporter increase, % at 12.5 µM; AID 602393; hit rate 2% among 350,000; in the data active = activation above about 40%; inconclusive = no clear call, values can overlap the other calls;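 also: a rise in the Bmi1 reporter signal indicates esBAF inhibition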
HSF1 inh: HSF1 inhibition. NIH3T3-HGL HSE-luciferase, MG132-induced, luminescence 8 h; hits give low values. activity change, negative = inhibition, % at 7.5 µM (by protocol). hit rate 0.77% among 300,000;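 active = more than half of replicate wells show activity change below -50%, luminescence cut by over half; inconclusive = some wells, but at most half, below -50%; inactive = no replicate well below -50%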;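 also: luciferase reports HSF-1 transcriptional activity via heat shock element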
Wnt act: activates Wnt/beta-catenin signaling in a reporter cell assay. activator, plate reader. activation, % at 9.35 µM. hit rate 1.2% among 300,000. AID 743398; in the data active = activation above about 30%, passing the limit was not always enough; inconclusive = no clear call, values can overlap the other calls
MITF TRPM1 HTS: MITF TRPM1 promoter activation in melanoma cells. hit rate 0.75% among 300,000. AID 588334. activation, % at 12.5 µM. SK-MEL-5 TRPM1-promoter luciferase, 24 h; % of positive control, neutral wells = 0;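 active = mean activation of at least 80% with every replicate also reaching 80%; inconclusive = mean reaches 80% but some replicate falls short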
HSF1 activator: increases HSF-1 driven luciferase reporter signal; activation, % at 9 µM; NIH3T3-HGL HSF-1 luciferase reporter, MG132, 8 h; 100% = twice DMSO control signal; AID 504408; hit rate 1.7% among 300,000;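 active = mean replicate activation of at least 50% with a set share of replicates each reaching 50%; inconclusive = only one of those two conditions met; inactive = mean below 50% and too few replicates reaching it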
Each line names hits and unclear results; the compound was inactive in the other large screens. Shown are actives, neighbours in structure and some others; about 3.8% of the full set was active somewhere.

CC(=O)NCCc1cc2ccc(C)c(C)c2[nH]c1=O	none
COc1ccc(C(=O)Nc2ccc3c(c2)C(=O)N(C)[C@H]2CC[C@H](CC(=O)NCC4CC4)O[C@H]2CO3)cc1	none (no result: HSF1 inh, Wnt act, MITF TRPM1 HTS, HSF1 activator)
O=C(COc1cccc(NC(=O)c2ccco2)c1)c1ccccc1	esBAF inh 50 (no result: MITF TRPM1 HTS)
O=C(O)c1cccc(NC(=S)NC(NC(=O)c2ccco2)C(Cl)(Cl)Cl)c1 (stereo unspecified)	HSF1 inh -61 (no result: esBAF inh)
COc1ccccc1C1=NOC(C)(c2sc(-c3ccc(Cl)cc3)nc2C)C1 (stereo unspecified)	esBAF inh 43
Cc1cc(NC(=O)c2ccc(C)c(C)c2)no1	HSF1 activator 61 (no result: MITF TRPM1 HTS)
C[C@H]1CCCCO[C@@H](CN(C)S(=O)(=O)c2ccc(Cl)cc2)[C@@H](C)CN([C@@H](C)CO)C(=O)c2cc(NS(C)(=O)=O)ccc2O1	none (no result: HSF1 inh, Wnt act, MITF TRPM1 HTS, HSF1 activator)
C=CCn1c(N)c(C(=O)Nc2ccc(C)cc2)sc1=S	esBAF inh 51 (no result: Wnt act)
CN(C)c1ccc(/C=N/N2CCN(c3ccccn3)CC2)cc1	Wnt act 43 (no result: esBAF inh, MITF TRPM1 HTS)
COc1ccc2nc(N3CCC(C)CC3)c(C#N)cc2c1	esBAF inh 64, MITF TRPM1 HTS 84 (no result: Wnt act)
C[C@H](CO)N1C[C@H](C)[C@@H](CN(C)CC2CC2)Oc2ccc(NC(=O)c3ccncc3)cc2CC1=O	none (no result: HSF1 inh, Wnt act, MITF TRPM1 HTS, HSF1 activator)
CCCC#Cc1cnc2c(c1)C(=O)N([C@H](C)CO)C[C@H](C)[C@@H](CN(C)Cc1ccc3c(c1)OCO3)O2	none (no result: HSF1 inh, Wnt act, MITF TRPM1 HTS, HSF1 activator)
O=C1N/C(=N/O)S/C1=C/c1cccc([N+](=O)[O-])c1	Wnt act 52 (no result: HSF1 inh, HSF1 activator)
Cc1noc(C)c1NC(=O)N(C)C[C@H]1Oc2cc(C#CCC3CCCC3)ccc2S(=O)(=O)N([C@H](C)CO)C[C@H]1C	none (no result: HSF1 inh, Wnt act, MITF TRPM1 HTS, HSF1 activator)
CC(c1nc2ccccc2c(=O)[nH]1)N(C)c1ccc2ccccc2c1 (stereo unspecified)	none (no result: esBAF inh)
C[C@H](CO)N1C[C@H](C)[C@@H](CN(C)C(=O)C2CCOCC2)Oc2cc(C3=CCCCC3)ccc2S1(=O)=O	none (no result: HSF1 inh, Wnt act, MITF TRPM1 HTS, HSF1 activator)
CC(C)C(=O)Nc1nc(-c2ccc([N+](=O)[O-])cc2)cs1	none (no result: esBAF inh)
COc1ccc2nc(Cl)c(C#N)cc2c1	HSF1 inh -65
CCCOc1ccc(NC(N)=O)cc1OCCC	HSF1 inh -68.3 (no result: esBAF inh, Wnt act)
O=C(Nc1nnc(C(F)(F)F)s1)c1cccnc1	none (no result: HSF1 inh, Wnt act, HSF1 activator)
CN(CC(=O)Nc1ccc(Cl)c(S(=O)(=O)N(C)C)c1)Cc1ccccc1	esBAF inh 65.0
COC(=O)c1[nH]c2ccccc2c1NC(=O)/C=C/c1ccc2c(c1)OCO2	HSF1 activator 78.2 (no result: esBAF inh)
COc1ccc(/C=C/C(=O)c2ccc[nH]2)c(OC)c1OC	esBAF inh 47 (no result: MITF TRPM1 HTS)
O=[N+]([O-])c1ccccc1/C=N/N1CCN(Cc2ccccc2)CC1	esBAF inh inconclusive
O=C(Nc1sc2c(c1C(=O)O)CCCCC2)c1ccccc1	none (no result: esBAF inh)
O=C(/C=C/NNC(=O)c1ccccc1)c1ccc(Br)cc1	HSF1 activator 60 (no result: Wnt act)
O=C(Nc1cccn2ncnc12)C(F)(F)F	HSF1 activator 63.3
COc1ccc(/C=C/C(=O)NC(=S)Nc2ccccn2)cc1	esBAF inh 48
CCC/C(C)=N/NC(=O)c1ccccc1O	none (no result: esBAF inh)
Cc1csc(SCC(=O)Nc2cc(S(=O)(=O)N3CCCC3)ccc2Cl)n1	HSF1 inh -54 (no result: esBAF inh, Wnt act)
CCCCNC(=S)NNC(=O)c1ccoc1C	none (no result: Wnt act)
O=C(NC1CCCC1)[C@H]1[C@H](CO)[C@H]2Cn3c(ccc(-c4cccc(F)c4)c3=O)[C@@H]1N2	none (no result: HSF1 inh, Wnt act, MITF TRPM1 HTS, HSF1 activator)
O=C(/C=C1\OCc2ccccc21)c1ccccc1	Wnt act 45 (no result: esBAF inh, HSF1 inh, MITF TRPM1 HTS, HSF1 activator)
Cc1sc2ncnc(N3CCC(C(=O)Nc4nc(-c5cccs5)cs4)CC3)c2c1C	HSF1 inh -54
COc1ccc(NC(=O)c2ccc3c(=O)n(-c4ccc(OC)cc4OC)c(=S)[nH]c3c2)c(OC)c1	none (no result: esBAF inh)
C[C@@H]1CCCCO[C@H](CN(C)S(C)(=O)=O)[C@@H](C)CN([C@@H](C)CO)C(=O)c2cc(NC(=O)c3ccncc3)ccc2O1	none (no result: HSF1 inh, Wnt act, MITF TRPM1 HTS, HSF1 activator)
N#C/C(=C\c1ccc([N+](=O)[O-])cc1)c1nc(C2CC2)cs1	HSF1 activator 57 (no result: esBAF inh, Wnt act)
Cc1cc(C)cc(NC(=O)c2nnn(Cc3cc(C)ccc3C)c2N)c1	none (no result: Wnt act)
CC(=O)c1c(C)[nH]c(C(=O)Nc2nccs2)c1C	none
COCCn1c(C)cc(C(=O)CSc2ccc3ccccc3n2)c1C	MITF TRPM1 HTS 87 (no result: Wnt act)
COc1ccc(C(=O)Nc2nnc(-c3ccccc3)s2)cc1	esBAF inh 47
Cc1ccc(C(=O)CSc2nnc(C)s2)cc1	none (no result: esBAF inh)
Cc1ccc(-c2nc(Nc3ccccc3)n[nH]2)cc1	Wnt act 45 (no result: esBAF inh, HSF1 inh, HSF1 activator)
Cc1ccccc1Cn1nnc(C(=O)Nc2ccc3c(c2)OCCO3)c1N	esBAF inh 68, Wnt act 46, MITF TRPM1 HTS 91
C[C@H]1CN([C@@H](C)CO)C(=O)c2cc(NC(=O)Nc3ccc(C(F)(F)F)cc3)ccc2O[C@H]1CN(C)C	none (no result: HSF1 inh, Wnt act, MITF TRPM1 HTS, HSF1 activator)
C[C@H](CO)N1C[C@H](C)[C@H](CN(C)C)Oc2ccc(NS(=O)(=O)c3cccs3)cc2CC1=O	none (no result: HSF1 inh, Wnt act, MITF TRPM1 HTS, HSF1 activator)
Cc1ccc2cc(CCNC(=O)c3cccs3)c(=O)[nH]c2c1	esBAF inh 54 (no result: HSF1 inh, HSF1 activator)
O=C(O)c1ccc2c(c1)OCCCO2	none
CCC(=O)Nc1ccc(NC(=O)c2ccco2)c(OC)c1	Wnt act 41
COc1ccc2c(=O)c(-c3nc(C)cs3)coc2c1	none (no result: esBAF inh, Wnt act)
C[C@@H]1CN([C@@H](C)CO)C(=O)c2cc(NC(=O)C3CCCCC3)ccc2O[C@@H]1CN(C)Cc1ccccc1	none (no result: HSF1 inh, Wnt act, MITF TRPM1 HTS, HSF1 activator)
Cc1c(C(=O)Nc2ccc(F)cc2)sc2ncn(CC(=O)N3CCCCC3)c(=O)c12	HSF1 inh -55
COc1ccc(NC(=O)Nc2cccc3c2O[C@H](CN(C)C(=O)NC(C)C)[C@H](C)CN([C@@H](C)CO)C3=O)cc1	none (no result: HSF1 inh, Wnt act, MITF TRPM1 HTS, HSF1 activator)
Cc1ccc(NC(=O)Nc2nnc(-c3ccccc3F)s2)cc1	Wnt act 33 (no result: esBAF inh)
CCOC(=O)c1c(CSc2ccccc2)n(C)c2ccc(O)c(CN3CCOCC3)c12	HSF1 activator 70.2 (no result: MITF TRPM1 HTS)
O=C(NC1CCCCC1)C(c1ccccc1)N1CCc2ccccc21 (stereo unspecified)	none (no result: MITF TRPM1 HTS)
CCC(=O)Nc1ccc2c(c1)C(=O)N(C)[C@@H]1CC[C@H](CC(=O)NCc3ccccc3Cl)O[C@@H]1CO2	none (no result: HSF1 inh, Wnt act, MITF TRPM1 HTS, HSF1 activator)
CC(=O)N(c1cccc(C)c1)C1SC(=O)N(c2ccccc2)C1=O (stereo unspecified)	none
CCCCNC(=S)NNC(=O)c1csc2ccccc12	HSF1 activator 131 (no result: esBAF inh)
COc1cccc(C(=O)Nc2sc(C(C)C)cc2C(N)=O)c1OC	HSF1 inh -79 (no result: esBAF inh)
COc1cc2ccccc2cc1C(=O)OCC(=O)N1CCOCC1	none (no result: Wnt act)
COc1ccc(NC(=O)N(C)C[C@H]2Oc3cc(C#CCN(C)C)ccc3S(=O)(=O)N([C@H](C)CO)C[C@H]2C)cc1	none (no result: HSF1 inh, Wnt act, MITF TRPM1 HTS, HSF1 activator)
COc1ccccc1CNC(=O)c1cc(-c2ccccc2)nn1Cc1cc(C)no1	none
Cc1ccccc1-c1nc(C#N)c(N2CCC(C)CC2)o1	none
Cc1cc(F)c(F)c(C(=O)N2CCOCC2)c1Cl	HSF1 activator 61.8

Assay outcomes as filed in PubChem.
